Results from PubChem BioAssay (NCI).
Compounds without any hit were thinned out: in the full panel of roughly 83,000, 20% have a hit.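 Activity criterion: percent growth below 10, measured after cells in 96-well plates were exposed to a single compound concentration for 48 hours.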 A number with no mark means an inactive call. Active and inactive are the calls of the source.

Assays:
Test in all cases: NCI-60 one-dose screen, 48 h (100 = growth as untreated, 0 = no growth, -100 = all killed)
Settings in all cases: 10 µM unless noted
SK-MEL-2 melanoma = system: SK-MEL-2 melanoma
EKVX NSCLC = system: EKVX NSCLC
SN12C renal = system: SN12C renal
UO-31 renal = system: UO-31 renal
TK-10 renal = system: TK-10 renal
ACHN renal = system: ACHN renal
CAKI-1 renal = system: CAKI-1 renal
A498 renal = system: A498 renal
CCRF-CEM leukemia = system: CCRF-CEM leukemia
MOLT-4 leukemia = system: MOLT-4 leukemia

Row | Compound | growth (SK-MEL-2 melanoma) | growth (EKVX NSCLC) | growth (SN12C renal) | growth (UO-31 renal) | growth (TK-10 renal) | growth (ACHN renal) | growth (CAKI-1 renal) | growth (A498 renal) | growth (CCRF-CEM leukemia) | growth (MOLT-4 leukemia)
1 | CNC(=O)c1cc(Oc2ccc3nc(NC(=O)Nc4ccc(Cl)c(Cl)c4)sc3c2)ccn1 | 80.8% | 8.47% (active) | 57.3% | 39.9% | 66.3% | 70% | 103% | 93.6% | 42.5% | 66.2%
2 | Cc1ccc(-c2nc(C(Cl)Cl)nc3cc(C)nn23)cc1 | 65.5% | 5.75% (active) | 40.5% | 51.3% | 29% | -45% (active) | -14.2% (active) | -2.75% (active) | 32.5% | 16.7%
3 | Cc1ccccc1CNc1c2ccccc2nc2ccccc12 | 40.2% | 38.4% | 24.3% | 15.5% | 38.7% | 11.6% | 25.1% | -2.25% (active) | 17.6% | 8.85% (active)
4 | c1ccc(CCc2ccccc2-c2cc(-c3ccccc3)on2)cc1 | 86.4% | 86.4% | 85.5% | 75.5% | 110% | 89.2% | 92.2% | 89% | 82.7% | 73.1%
5 | Cc1c2cnccc2c(C)c2c1c1cc(C3OCCCO3)ccc1n2C | -67.5% (active) | 3.53% (active) | -10.2% (active) | -7.3% (active) | -14.5% (active) | -12.1% (active) | 8.13% (active) | -56.6% (active) | -6.77% (active) | -4.85% (active)
6 | CC/C(Cc1ccccc1)=C(\c1ccc(OCCN2CCCCCC2)cc1)c1ccc(OC(=O)NCc2ccccc2)cc1 | 98.9% | 69.5% | 66% | 59.2% | 91.6% | 95% | 93.8% | 82.5% | 47.5% | 42.6%
7 | C=C1C(=O)O[C@H]2[C@H]1CC/C(COC(=O)NCCCCCCCCNC(=O)OC/C1=C/CC[C@@]3(C)O[C@H]3[C@H]3OC(=O)C(=C)[C@@H]3CC1)=C\CC[C@@]1(C)O[C@@H]21 | -57.5% (active) | -82.4% (active) | -68.7% (active) | -92.4% (active) | -97.9% (active) | -93.2% (active) | -90.1% (active) | -88.7% (active) | -47.3% (active) | -27.5% (active)
8 | Fc1ccc(CNc2c3ccccc3nc3ccccc23)cc1 | 43.8% | 35.6% | 25.7% | 13.5% | 30.2% | 12.5% | 25.5% | -1.77% (active) | 26% | 8.68% (active)
9 | O=C(/C=C\c1ccco1)/C=C/c1ccco1 | 109% | 99.5% | 97.7% | 76.3% | 108% | 110% | 107% | 97.5% | 8.75% (active) | 112%
10 | CCNC(=O)Oc1ccc(/C(=C(/C)Cc2ccc(OC)cc2)c2ccc(OCCN3CCCCCC3)cc2)cc1 | 87% | 71.3% | 69.2% | 52.9% | 84.2% | 94.2% | 82.5% | 70.5% | 41.6% | 35.2%
11 | O=C1OCC2=C1C(c1cccc(F)c1)c1cc3c(cc1N2CCO)OCO3 (stereo not given) | 26% | 46.1% | 48.3% | 36.9% | 52.3% | 34.5% | 23.8% | 3.08% (active) | 7.3% (active) | 25.6%
12 | C#CC#CC#CC#CC#CC#CC#CC#CC[C@H]1OC[C@H](COC(=O)O[C@@H](C(=O)O[C@H]2C[C@@]3(O)[C@@H](OC(=O)c4ccccc4)[C@@H]4[C@]5(OC(C)=O)CO[C@@H]5C[C@H](O)[C@@]4(C)C(=O)[C@H](OC(C)=O)C(=C2C)C3(C)C)[C@@H](NC(=O)c2ccccc2)c2ccccc2)O1 | 73.9% | 74.5% | 46.5% | 100% | 102% | 87.6% | 77.1% | 50.2% | 26.7% | 43.3%
13 | Cc1cccc(NC(=O)CSc2nc3ccc([N+](=O)[O-])cc3[nH]2)c1 | 98.5% | 70.9% | 80.7% | 54.2% | 97.3% | 82.5% | 61.4% | 63.5% | 78.4% | 77.2%
14 | CN(C)c1ccc(-c2cc(-c3ccc(Nc4nc(Nc5ccc(Cl)cc5)nc(Nc5ccc(Cl)cc5)n4)cc3)nc(N)c2C#N)cc1 | 68.5% | 79.8% | 113% | 67.5% | 104% | 82.4% | 82.3% | 92.5% | 46.9% | 45%
15 | Cc1[nH]c(/C=C/C(=O)c2ccc(C(F)(F)F)c(F)c2)c(C)c1C(=O)NCC(C)C | 110% | 96.1% | 97.9% | 92% | 109% | 101% | 94.8% | 69% | 101% | 101%
16 | CCN1C(=O)N(CC)C2C1NN=C1SCC(=O)N12 (stereo not given) | 106% | 86.8% | 78.9% | 58.8% | 104% | 84.2% | 89.2% | 112% | 40% | 57.2%
17 | CCN(CC)CCCNCc1cc(-c2ccccc2)nc2cc(Cl)ccc12 | -61.9% (active) | 80.9% | 38.2% | 11% | 42.8% | 66.2% | 50.5% | 22.3% | 10.4% | 13.6%
18 | O=S(=O)(c1ccccc1)N1CCCN(c2nc(-c3ccccc3)nc3nc(-c4ccccc4)oc23)CC1 | 108% | 107% | 98.5% | 85.3% | 114% | 104% | 91.7% | 96.9% | 105% | 100%
19 | CCOc1ccc(NC(=O)c2cc(OC)c(OC)c(OC)c2)cc1 | 16.1% | 54.1% | 56% | 52% | 60.3% | 55.9% | 39.8% | -0.366% (active) | 27.9% | 31.6%
20 | N#Cc1c(-c2cccc([N+](=O)[O-])c2)cc(-c2ccc(Nc3nc(Nc4ccc(F)cc4)nc(Nc4ccc(F)cc4)n3)cc2)nc1N | 68.1% | 137% | 137% | 83.7% | 128% | 108% | 113% | 115% | 78% | 84.6%
21 | O=C(CCCCNC(=O)c1cc(=O)c(O)co1)Nc1ccccc1 | 98.8% | 95.6% | 88.4% | 76.4% | 98.3% | 31.5% | 94.3% | 98.2% | 6.26% (active) | 20.3%
22 | COc1cc(OC)cc(C2C(C#N)=C(N)Oc3c2ccc2ccc(O)cc32)c1 (stereo not given) | 21.3% | 32.9% | 9.97% (active) | 18.7% | 48.3% | 15.8% | 21.1% | 32.1% | 7.39% (active) | 7.26% (active)
23 | Clc1nn2c(Cn3cnc4c(NCc5ccccc5)ncnc43)nnc2c2ccccc12 | -5.44% (active) | 52% | 32% | 21.7% | 40.5% | 16.8% | 3.56% (active) | 22.5% | 39% | 26.5%
24 | O=C(Cn1nnc([N+](=O)[O-])n1)c1ccccc1 | 73.3% | 100% | 102% | 85.1% | 92% | 107% | 77.7% | 48.6% | 58.6% | 95.3%
25 | COc1cc(C2C3=C(COC3=O)N(CCO)c3cc4c(cc32)OCCO4)cc(OC)c1OC (stereo not given) | 58.5% | 45.7% | 23.8% | 54.3% | 60.3% | 20.7% | 41.3% | -28.8% (active) | 13.2% | 8.21% (active)
26 | COc1ccc2c(c1)c(-c1nc(-c3cn(C)c4ncccc34)cs1)cn2CCO | 93% | 67.5% | 86.1% | 67.7% | 83% | 72.1% | 88.7% | 49.3% | 43.3% | 58.2%
